CRFR2-BP antag – antagonists of CRF-BP/CRF-R2 complex, primary screen, cell-based, HEK293, calcium dye fluorescence, uHTS | AID 588475, 2011 | actives 0.59% (n = 350,000) | CRF-induced calcium fluorescence | inhibition, % at 11.8 µM;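 active = inhibition of the ligand-induced calcium signal above about 50% at the single tested concentration, limit read from the data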
TPT1 inh – Candida albicans TPT1 enzyme inhibitors, primary screen, biochemical, fluorescence polarization | tRNA 2'-phosphotransferase TPT1 (Candida albicans SC5314) | recombinant caTPT1, FP RNA substrate dephosphorylation | inhibition, % at 5 µM | actives 0.81% (n = 300,000) | AID 1962, 2009;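 active = inhibition above the mean of all tested compounds plus 3 SD, set per screening campaign, cut at about 24% in these data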
IDE cell inh – human IDE inhibitors in live cells, primary screen, fluorescence polarization, HEK cells, FAbetaB substrate. actives 0.41% (n = 320,000). FAbetaB cleavage. Insulin-degrading enzyme (Homo sapiens), P14735. inhibition, % at 5.59 µM;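 active = percent inhibition above the average of all tested compounds plus 3 SD, set per screening campaign, cut at about 16% in these data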;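 note: IDE supplied by intact live HEK cells; FP after avidin binding of uncleaved biotin substrate so inhibition keeps polarization high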
Target sequence (P14735 whole entry, looked up): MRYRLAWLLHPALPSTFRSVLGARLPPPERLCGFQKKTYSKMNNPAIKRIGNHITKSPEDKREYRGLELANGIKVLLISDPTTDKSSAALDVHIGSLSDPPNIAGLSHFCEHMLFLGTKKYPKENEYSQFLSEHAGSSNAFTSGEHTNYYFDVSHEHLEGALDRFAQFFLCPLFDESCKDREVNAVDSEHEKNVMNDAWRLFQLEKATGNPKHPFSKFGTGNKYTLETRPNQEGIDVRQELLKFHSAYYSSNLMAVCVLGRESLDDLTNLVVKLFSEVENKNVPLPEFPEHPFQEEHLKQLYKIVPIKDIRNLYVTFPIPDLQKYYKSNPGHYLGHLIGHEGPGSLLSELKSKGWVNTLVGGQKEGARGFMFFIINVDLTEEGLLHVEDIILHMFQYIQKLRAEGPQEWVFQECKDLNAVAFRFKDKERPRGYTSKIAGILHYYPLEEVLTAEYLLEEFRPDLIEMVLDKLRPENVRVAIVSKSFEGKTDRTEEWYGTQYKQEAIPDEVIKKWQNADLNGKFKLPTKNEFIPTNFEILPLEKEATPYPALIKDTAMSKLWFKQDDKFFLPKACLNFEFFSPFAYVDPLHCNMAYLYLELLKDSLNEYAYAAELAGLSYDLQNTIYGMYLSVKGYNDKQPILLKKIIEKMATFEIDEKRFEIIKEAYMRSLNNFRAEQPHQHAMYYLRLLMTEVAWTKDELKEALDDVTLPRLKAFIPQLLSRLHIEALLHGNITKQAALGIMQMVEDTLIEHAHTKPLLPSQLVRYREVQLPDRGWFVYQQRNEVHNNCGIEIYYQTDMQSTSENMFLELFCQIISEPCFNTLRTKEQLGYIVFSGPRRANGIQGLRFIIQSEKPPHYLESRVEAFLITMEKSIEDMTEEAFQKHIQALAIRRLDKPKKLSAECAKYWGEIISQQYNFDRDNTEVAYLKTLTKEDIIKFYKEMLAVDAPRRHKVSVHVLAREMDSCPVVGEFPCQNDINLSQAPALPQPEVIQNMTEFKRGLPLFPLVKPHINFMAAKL
IDE act – human IDE activators in live cells, primary screen, fluorescence polarization, HEK cells, FAbeta-B substrate. Insulin-degrading enzyme (Homo sapiens), P14735. FAbeta-B cleavage; 0% vehicle, 100% cell-free pure enzyme wells. activation, % at 5.96 µM. actives 0.073% (n = 340,000). AID 493087, 2011;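 active = activation above the mean of all tested compounds plus 3 SD, set per screening campaign, cut at about 17% in these data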
Myeloid diff 2 – induction of myeloid progenitor differentiation, primary screen, cell-based, flow cytometry, MLPCN library | ER-HoxA9 myeloid progenitors, lysozyme-GFP differentiation | calls only at 10 µM | actives 1% (n = 360,000);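 active = normalized GFP-positive differentiation at or above the plate's own cutoff, the solvent-only control mean plus 3 SD; inconclusive = no clear call, values can overlap the other calls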;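 note: cells exposed to compound for four days before flow analysis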
CRFBP-R2 agonist – agonists of CRF-BP/CRF-R2 complex, primary screen, cell-based, HEK293, calcium dye fluorescence, uHTS | actives 0.46% (n = 350,000) | calcium dye fluorescence (FLIPR); percent of saturating CRF peptide response | AID 588473, 2011 | CRF-binding protein / CRF receptor 2 complex (human) | activation, % at 13.2 µM;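 active = activation of at least 50%, plus an integration ratio under a set limit after plate pattern correction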
Large screens that a line does not name were inactive. Compounds with a hit are over-represented: about 2.6% of the library has one in this group of screens.

COCCNC(=O)c1c[nH]c2ccc(S(=O)(=O)N(C)c3ccc(C)c(C)c3)cc2c1=O	none
O=C(NCc1ccc(OC(F)(F)F)cc1)C12CN(Cc3ccccc3)CC1C(c1cccc([N+](=O)[O-])c1)=NO2 (stereo not given)	none
NC(=O)c1ccc(C2SCC(=O)N2Cc2ccccc2)cc1 (stereo not given)	CRFR2-BP antag 78.1
CCN(CC)c1ccc(C(=O)NNC(=O)CNC(=O)c2ccco2)cc1	none (no result: TPT1 inh, IDE cell inh)
COc1ccc(-c2cc(-c3ccco3)[nH]c(=O)c2C#N)cc1OC	none
Cn1c(N)c(C(=O)COC(=O)CCc2ccccc2)c(=O)n(C)c1=O	Myeloid diff 2 active
O=C(Nc1ccccc1C(=O)Nc1nnc(C(F)(F)F)s1)c1ccccc1Cl	CRFR2-BP antag 50
O=C(c1ccco1)N(Cc1cccc([N+](=O)[O-])c1)c1ccc(Br)cc1	CRFR2-BP antag 81.5
Cn1nc(C2CC2)cc1NC(=O)C1(C)CCN1C(=O)CCc1ccccc1 (stereo not given)	none (no result: CRFR2-BP antag, TPT1 inh, IDE cell inh, IDE act, CRFBP-R2 agonist)
NC(=O)C1CCCN(C(=O)c2ccc3c(c2)NC(=O)CS3)C1 (stereo not given)	none (no result: TPT1 inh)
Clc1ccccc1OCCNc1nc(NCC2CC2)nc2ccsc12	none (no result: CRFR2-BP antag, TPT1 inh, IDE cell inh, IDE act, CRFBP-R2 agonist)
COc1ccc(C(NC(=O)c2ccc(=O)[nH]c2)C(=O)Nc2ccc(C(C)C)cc2)cc1 (stereo not given)	CRFBP-R2 agonist 58 (no result: Myeloid diff 2)
C[C@@H]1CN([C@H](C)CO)C(=O)CCCn2nncc2CO[C@H]1CN(C)CC1CC1	none (no result: CRFR2-BP antag, TPT1 inh, IDE cell inh, IDE act, CRFBP-R2 agonist)
CCOC(=O)c1c(-c2ccccc2)oc2ccc(OC(C)C(=O)O)cc12 (stereo not given)	CRFR2-BP antag 52
Cc1ccc(-c2nc(NC(=O)CSc3nnc4scc(-c5ccccc5)n34)ns2)cc1	Myeloid diff 2 active
CCSc1nnc(NC(=O)c2ccc(Br)s2)s1	none
CC(C)(C)c1ccccc1OCCCCCn1ccnc1	none
O=S(=O)(c1ccc(F)c(F)c1)N1CCN(CCc2ccccc2)CC1	none
Cc1ccc(C=C(C#N)C(=O)c2ccccc2)cc1	none (no result: CRFR2-BP antag, TPT1 inh, IDE cell inh, IDE act, CRFBP-R2 agonist)
CCN(CC(=O)Nc1c(F)cccc1F)C(=O)Cn1c(=O)cnc2ccccc21	none (no result: TPT1 inh)
O=C(c1ccc(Cl)c(S(=O)(=O)N2CCOCC2)c1)N1CCN(c2ccccc2)CC1	none
O=C(c1ccc(NS(=O)(=O)c2cccc([N+](=O)[O-])c2)cc1)N1CCCCCC1	CRFR2-BP antag 114.7
CN(C)CCCN1C(=O)C(O)=C(C(=O)c2cc3ccccc3o2)C1c1ccccc1 (stereo not given)	none
O=C(CSc1ccccc1)N(c1ccc(Br)cc1)c1nccs1	CRFR2-BP antag 50.4
CC(=O)OCCCN1c2ccccc2Nc2nnc(-c3ccccc3)cc21	Myeloid diff 2 active
COc1ccc(-c2nnc(SCc3nc4ccccc4c(=O)[nH]3)o2)cc1	none
O=C(NCCCO)C(=O)Nc1cc2c3c(c1)CCN3C(=O)CC2	CRFR2-BP antag 78.0
Cc1nn(Cc2ccccc2)c(C)c1NC(=O)CSc1nnc(-c2cc(Cl)ccc2O)n1C	none
CC(C)(C)OC(=O)N1CCC(C(=O)Nc2cccc(C(=O)NCCCc3ccccc3)c2)CC1	none (no result: TPT1 inh, IDE cell inh)
CC1CCN(c2ccccc2NC(=O)c2ccc([N+](=O)[O-])o2)CC1	Myeloid diff 2 inconclusive
N#CC(=Cc1ccccn1)c1nc(-c2ccc(Cl)cc2)cs1	Myeloid diff 2 active (no result: TPT1 inh, IDE cell inh, IDE act)
COC(=O)[C@H]1[C@H](CCc2ccccc2)NC(=O)N(Cc2ccccc2)[C@@H]1C	none
C/C(=N/NC(=O)CNC(=O)C(c1ccccc1)c1ccccc1)c1ccco1	none
Cc1cc(Oc2ccc(N)cn2)cc(C)c1Cl	none
O=S(=O)(c1cccc2nsnc12)N1CCc2ccccc2C1	CRFR2-BP antag 52.3
C=CCSC(=C(C#N)C#N)c1cc2c([nH]1)CCCC2	Myeloid diff 2 active
COc1ccc(-n2cc3c(-c4cccc(Br)c4)nnc(C)c3n2)cc1	Myeloid diff 2 active
O=C(Nc1sc2c(c1C(=O)O)CCCC2)c1cccs1	none
S=C(Cc1ccccc1)Nc1ccccc1	none (no result: TPT1 inh, IDE cell inh)
C#CCSc1nnc(-c2c[nH]c3ccccc23)n1C	Myeloid diff 2 active
Cc1c(N=C2N=C(NC(=O)c3ccc(F)cc3)c3ccccc32)c(=O)n(-c2ccccc2)n1C	CRFBP-R2 agonist 65.3
Cc1ccccc1Cn1nc(C)c(NC(=O)c2cc(-c3cccs3)on2)c1C	CRFR2-BP antag 57
CCN(CC)S(=O)(=O)c1ccc(N2Cc3ccccc3C2=N)cc1	Myeloid diff 2 active
CCc1nnc(NC(=O)CCC(=O)N2CCN(Cc3cc(Cl)ccc3OC)CC2)s1	CRFR2-BP antag 105.8
Cc1noc(/C=C/c2ccc(-c3ccccc3Cl)o2)c1[N+](=O)[O-]	TPT1 inh 137.5, Myeloid diff 2 active, CRFBP-R2 agonist 205.2
COc1ccccc1NC(=O)Cn1c(CCC(=O)O)ccc1-c1ccccc1	none
Fc1ccc(NC(=S)NNc2ncc(C(F)(F)F)cc2Cl)c(F)c1	CRFBP-R2 agonist 56
CCc1nnc(NS(=O)(=O)c2ccc(NC(=S)NC(=O)/C=C/c3ccccc3)cc2)s1	CRFR2-BP antag 56
O=C(Nc1nnc(-c2ccccc2)o1)c1ccc(Cl)cc1	CRFR2-BP antag 73, CRFBP-R2 agonist 54
Cc1onc(-c2ccccc2Cl)c1C(=O)NCc1nnnn1-c1ccc(F)cc1	none
COc1ccc(NC(=O)CSc2nc3[nH]ncc3c(=O)n2-c2ccccc2C)cc1OC	none
CCCS(=O)(=O)N1CCCC(C(=O)Nc2ccc3c(c2)CCC3)C1 (stereo not given)	none
CCCNC(=O)CCCN1C(=O)c2ccccc2Sc2ncccc21	none
Cn1c(-c2ccc(F)cc2)cnc1NCc1cccc([N+](=O)[O-])c1	none
CCOC(=O)c1c(NC(=O)C(=O)N/N=C/c2ccc(O)c(OC)c2)sc2c1CCCCC2	CRFR2-BP antag 54.7
CCCN(CC(=O)Nc1ccc(F)c(F)c1F)C(=O)Cn1c(=O)cnc2ccccc21	Myeloid diff 2 active
COC(=O)C1C2CC(=O)C(C2)C1C(=O)OC (stereo not given)	none (no result: TPT1 inh, IDE cell inh)
CC(=O)OCCn1c2nc(=O)[nH]c(=O)c-2nc2cc(C)c(C)cc21	IDE act 75, Myeloid diff 2 inconclusive, CRFBP-R2 agonist 203 (no result: TPT1 inh, IDE cell inh)
O=C(Cc1cccs1)Nc1ccc(-c2nnc(-c3ccccc3)o2)cc1	none
CC[C@]12c3[nH]c4ccc(OC)cc4c3CCN1C(=O)C(CC(=O)NCCCN(C)C)C[C@@H]2C(=O)N1CCN(C(=O)c2ccco2)CC1 (stereo not given in full)	none (no result: TPT1 inh, IDE cell inh)
Cc1ccc(C(=O)NNC(=S)NC(=O)c2ccc(Cl)cc2)cc1	CRFBP-R2 agonist 216
CN(C)S(=O)(=O)c1ccc(C(=O)NNC(=O)C2COc3ccccc3O2)cc1 (stereo not given)	none
Cc1nc2ccccc2n1CCCOc1ccccc1	none

High-throughput results from PubChem.
